# Assay results from PubChem BioAssay (NCI).
# This is part of a sample that, as a whole, favours compounds with a hit. Of some 79,000 tested, about 15% had one in any assay. A number with no mark means an inactive call. The source made the active and inactive calls. Cut-off read from the data, not from the text of the source: active = growth inhibition above about 70%; inactive = the rest.
# Assays:
# [1] = NCI Yeast Anticancer Drug Screen. Data for the rad52 strain (AID 147);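 note: 0% = growth of vehicle-treated control cultures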; settings: S. cerevisiae rad52 mutant growth inhibition, active compounds read high
# Procedure, shortened: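 Genetically altered yeast (DNA damage repair defect) treated with compound; inhibition calculated relative to vehicle.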
# [2] = NCI Yeast Anticancer Drug Screen. Data for the wt1 strain (AID 149);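 note: 0% = growth of vehicle-treated wt1 cultures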; settings: S. cerevisiae wt1 strain (SPY 50644) growth inhibition, active compounds read high
# Procedure, shortened: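 Each compound is tested on wt1 yeast and the loss of growth versus vehicle gives the inhibition value.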
# [3] = NCI Yeast Anticancer Drug Screen. Data for the rad50EPP+ strain (AID 151);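 note: 0% = growth of vehicle-treated control cultures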; settings: S. cerevisiae rad50 mutant strain, active compounds read high
# Procedure, shortened: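 Strain rad50EPP+; compound exposure; % growth inhibition vs vehicle.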
# [4] = NCI Yeast Anticancer Drug Screen. Data for the rad50 strain (AID 155);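 note: 0% = growth of vehicle-only cultures of the same strain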; settings: S. cerevisiae rad50 strain growth inhibition, active compounds read high
# Procedure, shortened: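 Vehicle-treated cultures provide the reference for the growth inhibition reported for compound-exposed, repair-deficient yeast.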
# [5] = NCI Yeast Anticancer Drug Screen. Data for the mec2-1 strain (AID 157); settings: S. cerevisiae mec2-1 strain, active compounds read high
# Procedure, shortened: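 Cells of the genetically defined mec2-1 yeast strain are incubated with test compound. Inhibition of growth is calculated against vehicle-treated controls.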
# [6] = NCI Yeast Anticancer Drug Screen. Data for the rad14 strain (AID 159);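 note: 0% = growth of vehicle-treated control cultures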; settings: S. cerevisiae rad14 strain growth inhibition, active compounds read high
# Procedure, shortened: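 Inhibition of growth is reported for a repair-deficient yeast mutant following compound treatment, calculated relative to cultures that received vehicle.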
# [7] = NCI Yeast Anticancer Drug Screen. Data for the sgs1 mgt1 strain (AID 161);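 note: 0% = growth of cultures given vehicle only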; settings: S. cerevisiae sgs1 mgt1 strain, active compounds read high
# Procedure, shortened: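 Genetically altered yeast, compound exposure, growth inhibition relative to vehicle.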
# [8] = NCI Yeast Anticancer Drug Screen. Data for the cln2 rad14 strain (AID 165);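 note: 0% = growth equal to vehicle treated cultures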; settings: S. cerevisiae cln2 rad14 strain, active compounds read high
# Procedure, shortened: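 The screen exposed genetically defined yeast (cln2 rad14) to test compounds and scored growth inhibition relative to vehicle-treated controls.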
# [9] = NCI Yeast Anticancer Drug Screen. Data for the bub3 strain (AID 167); settings: S. cerevisiae bub3 mutant strain, active compounds read high
# Procedure, shortened: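 Mutant yeast screening strain plus compound; vehicle-treated cultures serve as the 0% inhibition reference.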
# [10] = NCI Yeast Anticancer Drug Screen. Data for the wt2 strain (AID 169); settings: S. cerevisiae wt2 strain growth inhibition, active compounds read high
# Procedure, shortened: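 Steps: yeast strain treated with compound; growth recorded; inhibition calculated relative to cultures given vehicle alone.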
# [11] = NCI Yeast Anticancer Drug Screen. Data for the mlh1 strain (AID 171);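 note: 0% = growth of vehicle-treated control cultures of the same strain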; settings: S. cerevisiae mlh1 strain growth inhibition, active compounds read high
# Procedure, shortened: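 Yeast screen: mutant strain plus compound, growth scored against vehicle control wells.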
# [12] = NCI Yeast Anticancer Drug Screen. Data for the sgs1 strain (AID 173);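 note: 0% = growth of vehicle-only control cultures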; settings: S. cerevisiae sgs1 mutant, active compounds read high
# Procedure, shortened: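 Inhibition of yeast growth served as the measure. The mutant strain was treated with each compound, and growth was normalised to cultures receiving vehicle alone.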
# [13] = NCI Yeast Anticancer Drug Screen. Data for the mlh1 rad18 strain (AID 175); settings: S. cerevisiae mlh1 rad18 strain growth inhibition, active compounds read high
# Procedure, shortened: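 Compound-treated yeast growth, normalised to vehicle controls. Strain bears defined DNA repair mutations.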
# [14] = NCI Yeast Anticancer Drug Screen. Data for the rad18 strain (AID 177); settings: S. cerevisiae rad18 mutant growth inhibition, active compounds read high
# Procedure, shortened: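 Inhibition values reflect reduced yeast growth compared with vehicle-treated controls, using a strain engineered with a DNA damage repair defect.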
# [15] = at 5.0 µM (retest, dose inferred, filed as 0.5)
# [16] = at 50.0 µM (retest, dose inferred, filed as 5.0)
smiles,measurement,setting,value
CCCCCCCCN1C(=O)c2ccccc2C1=O,growth inhibition,[1]; at 1.2 µM,0%
same,growth inhibition,[1]; at 3.7 µM,0%
same,growth inhibition,[1]; at 11.0 µM,5%
same,growth inhibition,[1]; at 33.0 µM,10%
same,growth inhibition,[1]; at 100.0 µM,6%
same,growth inhibition,[2]; at 1.2 µM,-2%
same,growth inhibition,[2]; at 3.7 µM,-1%
same,growth inhibition,[2]; at 11.0 µM,-1%
same,growth inhibition,[2]; at 33.0 µM,-4%
same,growth inhibition,[2]; at 100.0 µM,-6%
same,growth inhibition,[3]; at 1.2 µM,2%
same,growth inhibition,[3]; at 3.7 µM,9%
same,growth inhibition,[3]; at 11.0 µM,14%
same,growth inhibition,[3]; at 33.0 µM,18%
same,growth inhibition,[3]; at 100.0 µM,42%
same,growth inhibition,[4]; at 1.2 µM,0%
same,growth inhibition,[4]; at 3.7 µM,3%
same,growth inhibition,[4]; [15],20%
same,growth inhibition,[4]; at 11.0 µM,6%
same,growth inhibition,[4]; at 33.0 µM,10%
same,growth inhibition,[4]; [16],15%
same,growth inhibition,[4]; at 50.0 µM,39.5%
same,growth inhibition,[4]; at 100.0 µM,-2%
same,growth inhibition,[5]; at 1.2 µM,-3%
same,growth inhibition,[5]; at 3.7 µM,-4%
same,growth inhibition,[5]; [15],-7%
same,growth inhibition,[5]; at 11.0 µM,-5%
same,growth inhibition,[5]; at 33.0 µM,-4%
same,growth inhibition,[5]; [16],13%
same,growth inhibition,[5]; at 50.0 µM,50%
same,growth inhibition,[5]; at 100.0 µM,0%
same,growth inhibition,[6]; at 1.2 µM,-2%
same,growth inhibition,[6]; at 3.7 µM,0%
same,growth inhibition,[6]; at 11.0 µM,6%
same,growth inhibition,[6]; at 33.0 µM,14%
same,growth inhibition,[6]; at 100.0 µM,18%
same,growth inhibition,[7]; [15],1%
same,growth inhibition,[7]; [16],36%
same,growth inhibition,[7]; at 50.0 µM,78.7% (active)
same,growth inhibition,[8]; [15],-15%
same,growth inhibition,[8]; [16],-7%
same,growth inhibition,[8]; at 50.0 µM,-91.1%
same,growth inhibition,[9]; at 1.2 µM,2%
same,growth inhibition,[9]; at 3.7 µM,4%
same,growth inhibition,[9]; [15],8%
same,growth inhibition,[9]; at 11.0 µM,21%
same,growth inhibition,[9]; at 33.0 µM,39%
same,growth inhibition,[9]; [16],40%
same,growth inhibition,[9]; at 50.0 µM,89.5% (active)
same,growth inhibition,[9]; at 100.0 µM,50%
same,growth inhibition,[10]; at 1.2 µM,-2%
same,growth inhibition,[10]; at 3.7 µM,-3%
same,growth inhibition,[10]; at 11.0 µM,-4%
same,growth inhibition,[10]; at 33.0 µM,-5%
same,growth inhibition,[10]; at 100.0 µM,-4%
same,growth inhibition,[11]; at 1.2 µM,0%
same,growth inhibition,[11]; at 3.7 µM,0%
same,growth inhibition,[11]; at 11.0 µM,3%
same,growth inhibition,[11]; at 33.0 µM,7%
same,growth inhibition,[11]; at 100.0 µM,14%
same,growth inhibition,[12]; at 1.2 µM,-3%
same,growth inhibition,[12]; at 3.7 µM,-1%
same,growth inhibition,[12]; at 11.0 µM,0%
same,growth inhibition,[12]; at 33.0 µM,4%
same,growth inhibition,[12]; at 100.0 µM,13%
same,growth inhibition,[13]; [15],-2%
same,growth inhibition,[13]; [16],62%
same,growth inhibition,[13]; at 50.0 µM,91% (active)
same,growth inhibition,[14]; at 1.2 µM,-2%
same,growth inhibition,[14]; at 3.7 µM,-3%
same,growth inhibition,[14]; at 11.0 µM,-2%
same,growth inhibition,[14]; at 33.0 µM,4%
same,growth inhibition,[14]; at 100.0 µM,14%
